Bioassay records deposited in PubChem BioAssay by several laboratories.
Granule exo inh – blocks lytic granule exocytosis. TALL-104 LAMP-1 surface exposure, flow cytometry; cells stimulated with thapsigargin and PMA. inhibition, % at 10 µM. 0.66% of 360,000 active;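 active = inhibition above about 55%, limit read from the data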
NTR1 agonist – agonists of human neurotensin receptor NTR1; P30989; NTR1-U2OS beta-arrestin-GFP spot imaging, agonist mode; activation, % at 20 µM; 0.17% of 330,000 active; AID 493036;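 active = activation at or above 40% of the spot to cytoplasm intensity ratio, with at least 20 cells analyzed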
Target sequence (P30989 whole entry, looked up): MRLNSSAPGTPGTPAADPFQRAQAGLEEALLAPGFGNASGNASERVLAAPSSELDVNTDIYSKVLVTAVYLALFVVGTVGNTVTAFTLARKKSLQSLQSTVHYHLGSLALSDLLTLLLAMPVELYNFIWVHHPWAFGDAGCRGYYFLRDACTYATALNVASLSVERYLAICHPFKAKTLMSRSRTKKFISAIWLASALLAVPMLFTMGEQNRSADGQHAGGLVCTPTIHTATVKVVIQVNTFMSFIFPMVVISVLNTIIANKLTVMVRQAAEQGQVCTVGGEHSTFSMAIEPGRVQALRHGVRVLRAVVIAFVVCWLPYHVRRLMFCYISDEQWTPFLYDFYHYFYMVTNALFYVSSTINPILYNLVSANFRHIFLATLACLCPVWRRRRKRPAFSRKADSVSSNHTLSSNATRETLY
ABHD5-PLIN5 inh – ABHD5-PLIN5 protein interaction inhibition; Q00G26+Q8WTS1; Split G. princeps luciferase complementation, luminescence, 4 h; inhibition, % at 4 µM; 0.78% of 360,000 active;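 active = inhibition above the mean inhibition across every tested compound plus 3 SD, cut at about 22% in these data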
m5-HT2A agonist – mouse HTR2A agonism via beta-arrestin recruitment. P35363. CHO-K1 mHTR2A beta-arrestin complementation, luminescence; percent of 30 µM serotonin response. 0.66% of 360,000 active. activation, % at 7.6 µM;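 active = activation above a run cutoff, the mean activation of all tested compounds plus 3 SD, cut at about 14% in these data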
B2AR ag – agonists of human beta-2 adrenergic receptor inducing internalization. P07550. Am2.2-beta2AR cells, FAP receptor internalization, flow cytometry. response, % (no concentration beside the values). 0.43% of 340,000 active. AID 504454;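 active = response above a set limit, near 3 SD of response in nonfluorescent compounds, cut at about 42% in these data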
B2AR ag CP1 – human beta-2 adrenergic receptor agonism, cherry pick. shares compounds with B2AR ag. Am2.2-beta2AR cells, FAP surface receptor, flow cytometry; active compounds read low. percent response (surface receptor), % at 10 µM. 25% of 1,100 active;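 active = surface receptor percent response at or below 58%, roughly 3 SD from nonfluorescent compounds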
FAP fluor counter – counter-screen for beta-2AR agonists: fluorescence in Am2.2 cells. shares compounds with B2AR ag. FAP fluorogen flow cytometry, fluorescence counterscreen; active compounds read low. calls only at 10 µM. 1,100 tested, under 10 active;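 active = percent response below a set limit in fluorescence channel 1 and below 50% in channel 8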
ABHD5 PLIN5 conf – confirmation of human ABHD5-PLIN5 interaction inhibitors; 67% of 2,200 active; AID 651612; shares compounds with ABHD5-PLIN5 inh; inhibition, % at 4 µM; biochemical ABHD5-PLIN5 interaction, luminescence; in the data active = inhibition above about 23%
HNF4 split-luc – HNF4 split-luciferase signal hit, counter-screen. shares compounds with ABHD5-PLIN5 inh. HNF4 dimerization, luminescence, biochemical. inhibition, % at 4 µM. 77% of 2,200 active. AID 651674;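 active = mean inhibition across replicate wells exceeding the computed hit threshold, cut at about 13% in these data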;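 also: light from luciferase halves that rejoin when HNF4 fusion proteins dimerize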
Numbers stand for hits; . = inactive; / = not tested or not shown; ! = repeats disagree. An excerpt weighted towards active compounds, which were near 2.3% of everything screened.

SMILES	Granule exo inh	NTR1 agonist	ABHD5-PLIN5 inh	m5-HT2A agonist	B2AR ag	B2AR ag CP1	FAP fluor counter	others
CCOC(=O)[C@H]1[C@H]2COc3ccc(C)cc3[C@@H]2N2C(=O)[C@@H](C)NC(=O)[C@@]12C	.	.	.	.	.	/	/
CCCCCCCCCCOC(=O)Cn1c(COc2ccccc2C)[n+](C)c2ccccc21	80	.	24	.	68	.	.	ABHD5 PLIN5 conf=.;HNF4 split-luc=.
Cc1cc2c(c(=O)n1CC1CCCO1)C(c1ccc3c(c1)OCO3)C(C#N)=C(N)O2 (stereo not drawn)	.	.	.	.	.	/	/
COc1ccccc1CNS(=O)(=O)c1c(C)[nH]c(C)c1C(=O)N1CCCC1	.	.	.	.	.	/	/
C#CCN(C[C@H]1[C@H](OC(=O)NC2CC2)[C@H](OC(=O)NC2CC2)C[C@@H](C(=O)OC)[C@H]1C(=O)OC)S(=O)(=O)c1ccc(C)cc1	.	/	.	.	/	/	/
O=C1CN(C(=O)COC(=O)c2cc(S(=O)(=O)N3CCOCC3)ccc2Cl)c2ccccc2N1	.	.	.	.	42	.	.
CC(COc1ccccc1)NC(C)C(O)c1ccc(O)cc1 (stereo not drawn)	.	.	.	.	.	.	.
CCOC(=O)[C@H]1[C@H]2COc3ccc(Cl)cc3[C@@H]2N2C(=O)c3ccc(F)cc3NC(=O)[C@@]12C	.	.	.	.	.	/	/
O=C(COC(=O)c1cc(S(=O)(=O)N2CCOCC2)ccc1F)c1ccccc1	.	.	.	.	.	/	/
COc1ccccc1CNC(=O)C(=O)NCC1CCCN1S(=O)(=O)c1cc(C)ccc1C (stereo not drawn)	.	/	.	.	/	/	/
Cc1ccccc1OCc1nc(-c2ccc(NC(=O)c3cccs3)cc2)no1	.	.	.	.	.	.	.
COc1ccccc1CCC(=O)Nc1cccc(S(=O)(=O)N2CCCCCC2)c1	.	.	.	.	54.0	10.2	.
CN(C)c1nc(SCCOC(=O)c2ccccc2)nc(N(C)C)n1	.	.	.	.	.	/	/
CCNC(=O)CC1C(=O)N(CC)C(=S)N1NC(=O)c1cccnc1 (stereo not drawn)	.	.	.	.	.	/	/
Cc1cc(-c2ccc(C(C)C)c(S(=O)(=O)N3CCN(c4ccccn4)CC3)c2)on1	.	.	.	.	.	/	/
O=Cc1ccc(O)c2ncccc12	.	.	.	.	.	.	.
Oc1ccc(C[C@@H]2CNCCN2CCc2cc(C(F)(F)F)cc(C(F)(F)F)c2)cc1	.	.	.	.	79.7	.	.
Cc1ccc2nc(N(CCCN(C)C)C(=O)c3ccc(Br)s3)sc2c1	.	.	30	.	54	.	.	ABHD5 PLIN5 conf=.;HNF4 split-luc=.
O=C(CNC(=O)N1CC(=O)Nc2ccccc21)Nc1ccccc1F	.	.	.	.	42	.	.
COc1ccc([C@H]2C[C@@H](n3cc(-c4ccc(F)cc4)nn3)[C@H](O)CN2C(=O)C2CCCCC2)cc1	.	/	.	.	/	/	/
COc1ccc(NC(=O)/C=C/c2ccc(Br)o2)cn1	.	.	.	.	.	/	/
CCOC(=O)c1ccc(N=c2sc(C(=O)OC)cc(=O)n2-c2ccc(C(=O)OCC)cc2)cc1	.	.	34	.	48	50	.	ABHD5 PLIN5 conf=92;HNF4 split-luc=88
COc1cc(OC)c(NC(=O)c2ccco2)cc1Cl	.	.	.	.	.	/	/
COC(=O)CS(=O)(=O)c1ccsc1C(=O)Nc1ccc(F)c(F)c1	.	.	.	.	47	.	.
C=CCn1c(O)c(N=Nc2ccccc2[N+](=O)[O-])c2ccccc21	.	/	.	.	/	/	/
CCOc1cc(/C=C2\CN(C)C/C(=C\c3ccc(O)c(OCC)c3)C2=O)ccc1O	.	.	78	.	46	.	.	ABHD5 PLIN5 conf=97;HNF4 split-luc=88
O=c1cc[nH]c2c1ccc1cccnc12	.	.	.	.	.	/	/
